Assay results from ChEMBL document CHEMBL1961873, “Compounds: GSK PKIS; Assays: Nanosyn kinase panel” (2012).

Key:
[1] = biological target: Mast/stem cell growth factor receptor Kit (Homo sapiens) (UniProt P10721); conditions: at 1 µM
[2] = tested on: Mast/stem cell growth factor receptor Kit (Homo sapiens), P10721 [D816V]; conditions: at 0.1 µM
[3] = tested on: Mast/stem cell growth factor receptor Kit (Homo sapiens), P10721 [D816V]; conditions: at 1 µM
[4] = tested on: Mast/stem cell growth factor receptor Kit (Homo sapiens), P10721 [T670I]; conditions: at 0.1 µM
[5] = tested on: Mast/stem cell growth factor receptor Kit (Homo sapiens), P10721 [T670I]; conditions: at 1 µM
[6] = tested on: Mast/stem cell growth factor receptor Kit (Homo sapiens), P10721 [V560G]; conditions: at 0.1 µM
[7] = tested on: Mast/stem cell growth factor receptor Kit (Homo sapiens), P10721 [V560G]; conditions: at 1 µM
[8] = biological target: Tyrosine-protein kinase Lck (Homo sapiens) (UniProt P06239); conditions: at 0.1 µM
[9] = biological target: Tyrosine-protein kinase Lck (Homo sapiens) (UniProt P06239); conditions: at 1 µM
[10] = biological target: Leukocyte tyrosine kinase receptor (Homo sapiens) (UniProt P29376); conditions: at 0.1 µM
[11] = biological target: Leukocyte tyrosine kinase receptor (Homo sapiens) (UniProt P29376); conditions: at 1 µM
[12] = biological target: Tyrosine-protein kinase Lyn (Homo sapiens) (UniProt P07948); conditions: at 0.1 µM
[13] = biological target: Tyrosine-protein kinase Lyn (Homo sapiens) (UniProt P07948); conditions: at 1 µM
[14] = biological target: Tyrosine-protein kinase Lyn (Homo sapiens) (UniProt P07948); conditions: at 0.1 µM; remark: listed apart in the source
[15] = biological target: Tyrosine-protein kinase Lyn (Homo sapiens) (UniProt P07948); conditions: at 1 µM; remark: listed apart in the source
[16] = biological target: T1, Tyrosine-protein kinase Mer (Homo sapiens) (UniProt Q12866); conditions: at 0.1 µM
T1 sequence (whole entry): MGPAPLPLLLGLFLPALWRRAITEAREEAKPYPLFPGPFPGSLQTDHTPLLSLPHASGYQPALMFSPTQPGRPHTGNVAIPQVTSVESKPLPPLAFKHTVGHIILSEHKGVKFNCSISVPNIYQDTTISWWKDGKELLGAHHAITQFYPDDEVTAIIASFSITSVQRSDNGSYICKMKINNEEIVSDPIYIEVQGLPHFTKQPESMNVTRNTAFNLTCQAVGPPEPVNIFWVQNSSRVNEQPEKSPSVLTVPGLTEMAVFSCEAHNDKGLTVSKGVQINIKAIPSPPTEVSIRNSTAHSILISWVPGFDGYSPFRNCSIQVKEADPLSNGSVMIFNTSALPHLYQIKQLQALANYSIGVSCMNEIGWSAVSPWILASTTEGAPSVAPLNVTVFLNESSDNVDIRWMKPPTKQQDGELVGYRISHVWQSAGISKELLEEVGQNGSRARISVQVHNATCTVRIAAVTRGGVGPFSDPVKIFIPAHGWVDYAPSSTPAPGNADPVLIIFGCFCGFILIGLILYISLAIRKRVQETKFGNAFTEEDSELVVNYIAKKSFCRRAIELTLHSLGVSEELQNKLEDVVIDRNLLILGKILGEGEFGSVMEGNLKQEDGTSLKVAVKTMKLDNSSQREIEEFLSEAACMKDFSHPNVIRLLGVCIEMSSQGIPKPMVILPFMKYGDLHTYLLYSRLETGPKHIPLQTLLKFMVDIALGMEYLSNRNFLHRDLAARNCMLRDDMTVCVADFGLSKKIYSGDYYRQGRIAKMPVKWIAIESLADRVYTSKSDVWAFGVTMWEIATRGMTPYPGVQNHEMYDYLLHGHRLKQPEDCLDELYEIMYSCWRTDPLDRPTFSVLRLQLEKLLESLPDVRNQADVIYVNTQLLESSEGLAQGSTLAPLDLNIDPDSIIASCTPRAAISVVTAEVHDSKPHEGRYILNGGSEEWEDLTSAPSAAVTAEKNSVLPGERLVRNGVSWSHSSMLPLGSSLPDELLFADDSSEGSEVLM

[17] = biological target: T1, Tyrosine-protein kinase Mer (Homo sapiens); conditions: at 1 µM
[18] = biological target: Hepatocyte growth factor receptor (Homo sapiens) (UniProt P08581); conditions: at 0.1 µM
[19] = biological target: Hepatocyte growth factor receptor (Homo sapiens) (UniProt P08581); conditions: at 1 µM
[20] = biological target: T2, Muscle, skeletal receptor tyrosine-protein kinase (Homo sapiens) (UniProt O15146); conditions: at 0.1 µM;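 note: values are mean inhibition of MuSK from the GSK PKIS kinase screening panel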
T2 sequence (whole entry): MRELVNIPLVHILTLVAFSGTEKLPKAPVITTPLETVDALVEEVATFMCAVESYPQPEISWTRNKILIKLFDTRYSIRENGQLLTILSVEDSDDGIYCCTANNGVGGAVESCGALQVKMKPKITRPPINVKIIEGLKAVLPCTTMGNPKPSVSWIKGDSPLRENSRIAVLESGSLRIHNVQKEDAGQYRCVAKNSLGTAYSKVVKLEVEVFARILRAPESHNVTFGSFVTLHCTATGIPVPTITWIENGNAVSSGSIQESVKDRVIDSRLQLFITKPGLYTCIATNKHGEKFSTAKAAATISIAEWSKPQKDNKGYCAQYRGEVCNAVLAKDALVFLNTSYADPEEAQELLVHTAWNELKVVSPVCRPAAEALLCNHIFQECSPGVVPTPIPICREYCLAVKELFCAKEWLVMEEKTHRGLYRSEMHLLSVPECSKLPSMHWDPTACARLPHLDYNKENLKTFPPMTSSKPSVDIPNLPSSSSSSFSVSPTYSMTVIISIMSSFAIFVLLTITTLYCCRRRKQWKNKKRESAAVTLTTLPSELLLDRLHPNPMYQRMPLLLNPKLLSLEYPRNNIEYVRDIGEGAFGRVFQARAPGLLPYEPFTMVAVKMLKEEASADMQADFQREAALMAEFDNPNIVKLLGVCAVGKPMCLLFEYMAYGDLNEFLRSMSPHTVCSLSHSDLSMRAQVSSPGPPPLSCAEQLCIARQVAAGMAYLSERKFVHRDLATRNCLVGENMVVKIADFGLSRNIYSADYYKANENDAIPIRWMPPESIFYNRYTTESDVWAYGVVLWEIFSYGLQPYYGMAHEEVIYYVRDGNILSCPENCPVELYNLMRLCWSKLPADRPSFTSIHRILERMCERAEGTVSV

Sequence of Mast/stem cell growth factor receptor Kit (Homo sapiens) (P10721 whole entry): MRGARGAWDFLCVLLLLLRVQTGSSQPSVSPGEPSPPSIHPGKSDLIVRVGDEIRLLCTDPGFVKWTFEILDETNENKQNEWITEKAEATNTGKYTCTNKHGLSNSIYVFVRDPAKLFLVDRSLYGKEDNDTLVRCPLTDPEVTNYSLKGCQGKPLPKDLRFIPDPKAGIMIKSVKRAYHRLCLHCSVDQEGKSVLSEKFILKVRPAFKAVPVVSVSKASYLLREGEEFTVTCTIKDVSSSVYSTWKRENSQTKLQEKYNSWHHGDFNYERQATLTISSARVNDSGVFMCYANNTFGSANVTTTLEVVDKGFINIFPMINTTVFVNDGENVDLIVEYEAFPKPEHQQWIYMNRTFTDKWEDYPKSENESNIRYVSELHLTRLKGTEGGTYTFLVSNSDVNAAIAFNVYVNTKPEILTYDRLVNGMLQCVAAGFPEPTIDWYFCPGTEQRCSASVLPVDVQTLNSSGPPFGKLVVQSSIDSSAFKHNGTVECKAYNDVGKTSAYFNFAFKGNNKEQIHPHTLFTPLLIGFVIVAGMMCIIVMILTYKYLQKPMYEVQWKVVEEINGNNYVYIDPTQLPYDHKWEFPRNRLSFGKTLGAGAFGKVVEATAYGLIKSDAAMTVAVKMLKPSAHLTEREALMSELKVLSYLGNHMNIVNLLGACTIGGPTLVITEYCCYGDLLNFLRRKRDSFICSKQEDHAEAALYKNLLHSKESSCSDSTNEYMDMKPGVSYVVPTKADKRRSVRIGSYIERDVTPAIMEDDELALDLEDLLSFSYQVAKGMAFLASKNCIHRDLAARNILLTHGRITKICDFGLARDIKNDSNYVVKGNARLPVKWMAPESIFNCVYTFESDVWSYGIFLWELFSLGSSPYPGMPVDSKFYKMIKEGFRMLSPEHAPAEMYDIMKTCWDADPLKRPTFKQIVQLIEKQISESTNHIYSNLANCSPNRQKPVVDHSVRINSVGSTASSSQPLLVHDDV
Sequence of Leukocyte tyrosine kinase receptor (Homo sapiens) (P29376 whole entry): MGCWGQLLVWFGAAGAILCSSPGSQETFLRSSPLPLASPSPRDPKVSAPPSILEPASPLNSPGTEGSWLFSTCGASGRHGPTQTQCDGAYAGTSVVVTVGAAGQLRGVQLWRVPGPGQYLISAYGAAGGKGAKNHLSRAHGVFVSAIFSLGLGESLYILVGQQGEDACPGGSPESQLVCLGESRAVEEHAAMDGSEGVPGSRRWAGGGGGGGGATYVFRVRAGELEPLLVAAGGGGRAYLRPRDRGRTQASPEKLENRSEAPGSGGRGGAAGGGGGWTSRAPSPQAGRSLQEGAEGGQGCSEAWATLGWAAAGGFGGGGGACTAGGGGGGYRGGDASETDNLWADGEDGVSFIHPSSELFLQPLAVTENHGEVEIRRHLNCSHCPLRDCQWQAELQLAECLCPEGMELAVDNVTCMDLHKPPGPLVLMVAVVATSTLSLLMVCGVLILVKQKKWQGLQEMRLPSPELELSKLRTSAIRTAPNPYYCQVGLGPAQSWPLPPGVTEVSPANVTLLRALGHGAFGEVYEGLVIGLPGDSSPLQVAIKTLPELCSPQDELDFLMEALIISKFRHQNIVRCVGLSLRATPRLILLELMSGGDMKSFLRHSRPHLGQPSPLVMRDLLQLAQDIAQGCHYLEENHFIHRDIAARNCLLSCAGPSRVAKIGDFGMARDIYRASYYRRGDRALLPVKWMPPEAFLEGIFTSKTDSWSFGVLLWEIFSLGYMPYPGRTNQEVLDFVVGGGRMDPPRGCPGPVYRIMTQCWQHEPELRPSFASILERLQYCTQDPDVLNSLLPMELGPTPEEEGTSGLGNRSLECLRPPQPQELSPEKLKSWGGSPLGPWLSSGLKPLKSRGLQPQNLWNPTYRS
Sequence of Tyrosine-protein kinase Lck (Homo sapiens) (P06239 2-509 limits assumed): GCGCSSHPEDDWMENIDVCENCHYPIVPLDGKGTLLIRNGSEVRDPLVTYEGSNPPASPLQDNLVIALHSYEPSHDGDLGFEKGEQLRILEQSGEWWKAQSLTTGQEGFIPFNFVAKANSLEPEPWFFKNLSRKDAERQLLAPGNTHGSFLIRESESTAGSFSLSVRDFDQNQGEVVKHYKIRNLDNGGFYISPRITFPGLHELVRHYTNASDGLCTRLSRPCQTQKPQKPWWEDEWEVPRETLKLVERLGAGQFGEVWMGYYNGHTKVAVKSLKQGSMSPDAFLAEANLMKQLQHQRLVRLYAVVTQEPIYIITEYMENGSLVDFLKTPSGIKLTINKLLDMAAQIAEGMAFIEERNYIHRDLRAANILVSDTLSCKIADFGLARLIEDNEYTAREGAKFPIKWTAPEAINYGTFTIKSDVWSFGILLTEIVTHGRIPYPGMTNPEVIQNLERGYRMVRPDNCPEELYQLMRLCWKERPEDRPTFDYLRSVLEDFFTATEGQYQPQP
Sequence of Mast/stem cell growth factor receptor Kit (Homo sapiens), P10721 [V560G] (P10721 whole entry V560G): as the sequence (P10721 whole entry) above, with V560G counted along it
Sequence of Tyrosine-protein kinase Lyn (Homo sapiens) (P07948 2-512 limits assumed): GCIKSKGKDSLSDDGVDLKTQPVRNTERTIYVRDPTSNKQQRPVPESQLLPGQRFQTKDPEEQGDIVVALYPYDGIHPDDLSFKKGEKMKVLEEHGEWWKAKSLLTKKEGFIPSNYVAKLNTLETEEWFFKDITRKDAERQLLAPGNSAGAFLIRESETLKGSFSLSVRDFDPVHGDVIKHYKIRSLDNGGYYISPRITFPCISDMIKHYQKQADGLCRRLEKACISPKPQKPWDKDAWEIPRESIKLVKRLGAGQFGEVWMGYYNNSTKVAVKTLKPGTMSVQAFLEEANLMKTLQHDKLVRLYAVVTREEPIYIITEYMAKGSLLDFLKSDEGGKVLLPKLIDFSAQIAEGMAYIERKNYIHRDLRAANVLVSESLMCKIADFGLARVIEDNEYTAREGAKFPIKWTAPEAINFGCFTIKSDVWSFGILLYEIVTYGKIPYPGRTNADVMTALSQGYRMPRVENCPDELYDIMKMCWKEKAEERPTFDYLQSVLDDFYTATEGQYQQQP
Sequence of Hepatocyte growth factor receptor (Homo sapiens) (P08581 whole entry): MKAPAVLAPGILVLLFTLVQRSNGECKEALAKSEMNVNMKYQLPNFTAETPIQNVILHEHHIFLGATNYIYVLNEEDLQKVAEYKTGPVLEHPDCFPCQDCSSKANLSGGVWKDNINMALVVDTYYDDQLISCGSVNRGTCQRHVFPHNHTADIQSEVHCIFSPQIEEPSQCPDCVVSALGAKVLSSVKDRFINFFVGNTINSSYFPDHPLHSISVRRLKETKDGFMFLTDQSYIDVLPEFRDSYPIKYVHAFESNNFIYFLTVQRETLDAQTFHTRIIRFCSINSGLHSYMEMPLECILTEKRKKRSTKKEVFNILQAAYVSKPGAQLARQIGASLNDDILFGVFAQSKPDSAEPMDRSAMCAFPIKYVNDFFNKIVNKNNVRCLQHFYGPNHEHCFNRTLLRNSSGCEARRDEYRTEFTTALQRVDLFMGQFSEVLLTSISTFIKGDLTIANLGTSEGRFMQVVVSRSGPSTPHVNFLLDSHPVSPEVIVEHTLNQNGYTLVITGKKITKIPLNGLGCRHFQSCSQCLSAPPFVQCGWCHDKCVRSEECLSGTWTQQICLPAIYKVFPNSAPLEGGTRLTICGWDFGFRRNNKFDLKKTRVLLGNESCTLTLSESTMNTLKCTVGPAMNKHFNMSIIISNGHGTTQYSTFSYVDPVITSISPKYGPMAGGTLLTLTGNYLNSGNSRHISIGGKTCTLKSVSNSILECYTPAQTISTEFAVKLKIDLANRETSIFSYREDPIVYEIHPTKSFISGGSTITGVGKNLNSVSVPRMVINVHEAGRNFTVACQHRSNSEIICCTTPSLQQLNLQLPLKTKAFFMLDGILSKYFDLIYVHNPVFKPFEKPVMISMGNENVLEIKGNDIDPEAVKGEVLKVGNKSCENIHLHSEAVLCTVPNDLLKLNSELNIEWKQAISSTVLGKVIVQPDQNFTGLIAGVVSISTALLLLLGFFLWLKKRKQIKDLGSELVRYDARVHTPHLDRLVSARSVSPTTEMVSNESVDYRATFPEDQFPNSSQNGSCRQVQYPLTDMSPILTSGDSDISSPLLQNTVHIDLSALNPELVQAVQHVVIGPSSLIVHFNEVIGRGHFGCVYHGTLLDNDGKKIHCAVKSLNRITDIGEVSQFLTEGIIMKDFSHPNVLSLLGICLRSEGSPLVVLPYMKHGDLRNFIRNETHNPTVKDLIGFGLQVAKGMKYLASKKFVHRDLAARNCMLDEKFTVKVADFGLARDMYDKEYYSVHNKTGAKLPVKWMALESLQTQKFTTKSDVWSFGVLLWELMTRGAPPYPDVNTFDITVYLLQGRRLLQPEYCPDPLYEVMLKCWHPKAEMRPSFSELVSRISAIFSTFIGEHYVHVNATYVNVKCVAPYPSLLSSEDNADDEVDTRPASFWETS
Sequence of Mast/stem cell growth factor receptor Kit (Homo sapiens), P10721 [T670I] (P10721 whole entry T670I): as the sequence (P10721 whole entry) above, with T670I counted along it
Sequence of Mast/stem cell growth factor receptor Kit (Homo sapiens), P10721 [D816V] (P10721 whole entry D816V): as the sequence (P10721 whole entry) above, with D816V counted along it

SMILES | inhibition [1] | inhibition [2] | inhibition [3] | inhibition [4] | inhibition [5] | inhibition [6] | inhibition [7] | inhibition [8] | inhibition [9] | inhibition [10] | inhibition [11] | inhibition [12] | inhibition [13] | inhibition [14] | inhibition [15] | inhibition [16] | inhibition [17] | inhibition [18] | inhibition [19] | inhibition [20]
CCn1c(-c2nonc2N)nc2ccc(F)cc21 | 6.81% | 6.28% | 3.76% | 3.59% | 6.26% | -1.12% | -0.91% | 2.91% | 2.85% | 3.51% | 5.25% | 7.21% | 9.59% | 3.75% | 5.9% | 1.51% | 3.19% | 8.56% | 9.65% | 2.27%
[O-][S+]1CCN(Cc2ccc(-c3ccc4ncnc(Nc5ccc(OCc6ccccc6)c(Cl)c5)c4c3)o2)CC1 | 0.65% | -2.21% | -2.37% | 4.79% | 4.66% | -1.31% | -1.84% | 1.46% | 5.8% | 2.41% | 7.75% | 1.18% | 6.07% | -1.3% | 3.42% | 7.08% | 48.2% | 3.11% | 5.04% | 1.43%
Nc1nccc(-c2c(-c3ccc(F)cc3)nn3cc(C(F)(F)F)ccc23)n1 | 1.1% | 1.51% | -0.82% | -0.08% | -0.07% | 1.43% | 0.2% | 2.62% | 4.27% | 1.83% | 2.62% | 1.67% | 2.06% | 1.33% | 2.59% | -0.89% | 0.12% | 2.79% | 0.01% | -1.22%
Cc1ccc(NC(=O)CC2CC2)cc1-c1ccc(C(=O)NCC2CC2)cc1 | 5.34% | 4% | 3.9% | 2.39% | 3.24% | 1.38% | 2.75% | 1.18% | 3.82% | 4.18% | 4.25% | 6.32% | 7.19% | 4.03% | 6.24% | 0.96% | 1.85% | 7.51% | 9% | 2.1%
O=C(Nc1ccc(Oc2ccc3[nH]c(NC(=O)c4ccco4)nc3c2)cc1)Nc1cc(C(F)(F)F)ccc1F | 92.1% | -0.77% | -1.72% | 12.6% | 79.5% | 25.1% | 72.9% | 1% | 38.8% | 0.05% | 5.81% | 14% | 65.7% | 9.31% | 60.5% | 0.43% | 14.1% | 3.13% | 42.9% | 49.9%
Cc1ccc(C(=O)NC2CC2)cc1-c1ccc2[nH]ncc2c1 | 9.73% | -2.2% | -3.32% | -2.37% | -3.32% | 1.39% | 6.83% | -0.97% | 1.92% | -2.04% | -2.27% | -2.45% | -0.16% | -2.22% | -0.48% | -1.71% | 1.57% | -0.6% | -1.74% | 0.78%
CCn1c(-c2nonc2N)nc2c(C#CC(C)(C)O)nc(OCCNC)cc21 | 6.66% | 4.65% | 3.95% | 0.61% | 3.65% | -4.02% | 4.6% | 2.55% | 2.44% | 5.09% | 4.95% | 5.06% | 5.53% | 2.97% | 3.02% | 2.03% | 2.24% | 4.48% | 0.4% | 1.71%
COC(=O)c1cncc(/C=C/c2c(C)cc(O)cc2C)c1 | 83.5% | 4.37% | 7.02% | 2.73% | 0.94% | 4.65% | 41.8% | 5.78% | 30.5% | 3.77% | 4.87% | 12.3% | 46.2% | 7.81% | 41.9% | 0.09% | 2.53% | 1.79% | 11.5% | 2.48%
Cc1ccc2c(-c3ccnc(Nc4cccc(C(F)(F)F)c4)n3)c(-c3ccccc3)nn2n1 | 47.6% | 0.01% | 6.47% | 2.51% | 3.44% | 2.8% | 10.7% | 8.54% | 42% | 4.14% | 2.99% | 12.6% | 53% | 8.81% | 47.8% | 4.49% | 20% | 13.9% | 10.4% | 4.93%
NC(=O)c1sc(-n2cnc3ccccc32)cc1OCc1ccccc1Br | 5.34% | 2.22% | 4.99% | 1.31% | 4.08% | -5.3% | -0.34% | 3.94% | 5.49% | 4.25% | 6.11% | 4.01% | 6.01% | 1.96% | 3.34% | 1.26% | 2.98% | 3.2% | 6.5% | 3.93%
CCS(=O)(=O)c1ccc(OC)c(Nc2ncc(-c3cccc(OC)c3)o2)c1 | 97% | 0.77% | 7.53% | 10.8% | 67.6% | 3.11% | 38.3% | 11.7% | 47.6% | 1.67% | 3.16% | 20.2% | 68.2% | 15.9% | 63.6% | 2.42% | 7.73% | -0.79% | 2.24% | 4.87%
CC(C)c1ccc2c(c1)NC(=O)/C2=N/Nc1ccc(S(N)(=O)=O)cc1 | 31.5% | -0.12% | 1.26% | 0.1% | 5.91% | 9.17% | 19.4% | 1.79% | 8.63% | 1.63% | 0.89% | 3.02% | 12.2% | 2.61% | 10.5% | 0.63% | 1.96% | 0.7% | 1.76% | -0.51%
NC(=O)c1cccc(Nc2nccc(Nc3cccc(F)c3)n2)c1 | 82.6% | -0.14% | 2.14% | 0.52% | 7.62% | 2.06% | 32.6% | 2.44% | 15% | 0.75% | 6.92% | 3.6% | 36.1% | 2.42% | 30.6% | 0.08% | 4.99% | 7.98% | 9.64% | 0.8%
